Results as given in PubChem BioAssay AID1159580 (chemical genetic matrix, 2015).
“And” between values parts separate entries of the source, which are not always exact repeats. Identical values can stand only once. Among all 5,500 compounds or so, about 2,000 (36%) were called active. Another 18% or so got no clear call; they are omitted. Cut-off read from the data, not from the text of the source: active = normalized growth mostly below about 0.91 (no sharp cut-off); inconclusive = no clear call, values can overlap the other calls; inactive = mostly above about 0.92. The list shows a part of the results.

Test: chemical genetic growth profiling, strain panel (AID 1159580);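 note: tested at 20 µM; growth read once vehicle control cultures reached saturation at 30 °C; 1 = growth at the plate median or of vehicle wells; lower values mean less growth of the strain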
Details: S. cerevisiae deletion strains, growth OD

Measured: normalized growth

CN(C)N=Nc1nc[nH]c1C(N)=O
inactive: locus YAL013W, strain DEP1, stronger effect = lower value 1.01 | locus YAL021C, strain ccr4, stronger effect = lower value 0.968 | locus YAL026C, strain drs2, stronger effect = lower value 1 | locus YAL030W, strain snc1, stronger effect = lower value 0.976 | locus YBL061C, strain skt5, stronger effect = lower value 0.976 | locus YBR009C, strain hhf1, stronger effect = lower value 1.02 | locus YBR021W, strain FUR4, stronger effect = lower value 1.02 | locus YBR023C, strain chs3, stronger effect = lower value 0.982 | locus YBR171W, strain sec66, stronger effect = lower value 0.969 | locus YBR229C, strain ROT2, stronger effect = lower value 1.01 | locus YBR231C, strain swc5, stronger effect = lower value 0.985 | locus YBR279W, strain paf1, stronger effect = lower value 0.966 | locus YCL011C, strain gbp2, stronger effect = lower value 0.953 | locus YCL016C, strain dcc1, stronger effect = lower value 0.957 | locus YCL029C, strain bik1, stronger effect = lower value 1 | locus YCL061C, strain MRC1, stronger effect = lower value 0.992 | locus YCL069W, strain vba3, stronger effect = lower value 0.984 | locus YCR088W, strain abp1, stronger effect = lower value 0.968 | locus YDL005C, strain med2, stronger effect = lower value 0.965 | locus YDL035C, strain GPR1, stronger effect = lower value 1.02 | locus YDL040C, strain nat1, stronger effect = lower value 0.979 | locus YDL074C, strain BRE1, stronger effect = lower value 1.01 | locus YDL101C, strain DUN1, stronger effect = lower value 1.01 | locus YDL134C, strain PPH21, stronger effect = lower value 1.02 | locus YDL185W, strain tfp1, stronger effect = lower value 0.997 | locus YDL192W, strain arf1, stronger effect = lower value 0.996 | locus YDR001C, strain nth1, stronger effect = lower value 0.975 | locus YDR069C, strain doa4, stronger effect = lower value 0.976 | locus YDR101C, strain arx1, stronger effect = lower value 1.01 | locus YDR137W, strain rgp1, stronger effect = lower value 0.975 | locus YDR150W, strain NUM1, stronger effect = lower value 1.01 | locus YDR159W, strain sac3, stronger effect = lower value 1.02 | locus YDR162C, strain NBP2, stronger effect = lower value 1.03 | locus YDR195W, strain ref2 1.01 | locus YDR297W, strain sur2, stronger effect = lower value 0.966 | locus YDR318W, strain mcm21, stronger effect = lower value 1 | locus YDR334W, strain swr1, stronger effect = lower value 0.949 | locus YDR335W, strain msn5, stronger effect = lower value 0.965 | locus YDR388W, stronger effect = lower value 0.992 | locus YDR392W, strain spt3, stronger effect = lower value 0.918 | locus YDR502C, strain sam2, stronger effect = lower value 1.01 | locus YEL003W, strain gim4, stronger effect = lower value 0.977 | locus YEL037C, strain rad23, stronger effect = lower value 0.985 | locus YEL061C, strain CIN8 (second series), stronger effect = lower value 0.98 | locus YEL061C, strain CIN8, stronger effect = lower value 1.01 | locus YER015W, strain faa2, stronger effect = lower value 0.981 | locus YER016W, strain bim1, stronger effect = lower value 0.98 | locus YER110C, stronger effect = lower value 0.995 | locus YER111C, strain swi4, stronger effect = lower value 0.987 | locus YER155C, strain BEM2 (second series), stronger effect = lower value 0.998 | locus YER155C, strain BEM2, stronger effect = lower value 1 | locus YER167W, strain BCK2, stronger effect = lower value 1.02 | locus YFR010W, strain ubp6, stronger effect = lower value 0.987 | locus YGL078C, strain dbp3, stronger effect = lower value 0.999 | locus YGL086W, strain mad1, stronger effect = lower value 1.01 | locus YGL167C, strain pmr1, stronger effect = lower value 0.981 | locus YGL173C, strain kem1, stronger effect = lower value 0.961 | locus YGL227W, strain vid30, stronger effect = lower value 0.979 | locus YGL240W, strain doc1, stronger effect = lower value 0.951 | locus YGL248W, strain PDE1, stronger effect = lower value 1.01 | locus YGL253W, strain hxk2, stronger effect = lower value 0.953 | locus YGR078C, strain PAC10, stronger effect = lower value 1 | locus YGR135W, strain pre9, stronger effect = lower value 1 | locus YGR252W, strain gcn5, stronger effect = lower value 1.05 | locus YHR013C, strain ard1, stronger effect = lower value 0.965 | locus YHR027C, strain rpn1, stronger effect = lower value 0.967 | locus YHR030C, strain SLT2, stronger effect = lower value 1.01 | locus YHR079C, strain IRE1 (second series), stronger effect = lower value 1 | locus YHR079C, strain IRE1, stronger effect = lower value 1.02 | locus YHR094C, strain hxt1, stronger effect = lower value 0.999 | locus YHR129C, strain ARP1, stronger effect = lower value 1.01 | locus YHR142W, strain chs7, stronger effect = lower value 0.926 | locus YHR200W, strain rpn10, stronger effect = lower value 1.01 | locus YIL066C, strain RNR3, stronger effect = lower value 1.01 | locus YIL073C, strain SPO22, stronger effect = lower value 1.02 | locus YIL125W, strain kgd1, stronger effect = lower value 0.995 | locus YIR030C, strain dcg1, stronger effect = lower value 1.01 | locus YJL092W, strain hpr5, stronger effect = lower value 0.984 | locus YJL095W, strain BCK1 (second series), stronger effect = lower value 0.966 | locus YJL095W, strain BCK1, stronger effect = lower value 1.01 and 1.03 | locus YJL115W, strain asf1, stronger effect = lower value 0.968 | locus YJL129C, strain trk1, stronger effect = lower value 0.958 | locus YJL134W, strain LCB3, stronger effect = lower value 1 | locus YJL154C, strain vps35, stronger effect = lower value 0.954 | locus YJL164C, strain tpk1, stronger effect = lower value 0.989 | locus YJL166W, strain qcr8, stronger effect = lower value 0.936 | locus YJL168C, strain set2, stronger effect = lower value 1.01 | locus YJL187C, strain SWE1 (second series), stronger effect = lower value 1.02 | locus YJL187C, strain SWE1, stronger effect = lower value 0.993 | locus YJR043C, strain POL32, stronger effect = lower value 1.03 | locus YJR066W, strain TOR1, stronger effect = lower value 1 | locus YJR075W, strain HOC1, stronger effect = lower value 1.01 | locus YKL009W, strain mrt4, stronger effect = lower value 1 | locus YKL068W, stronger effect = lower value 0.997 | locus YKL085W, strain MDH1 (second series), stronger effect = lower value 0.999 | locus YKL085W, strain MDH1, stronger effect = lower value 0.999 | locus YKL160W, strain elf1, stronger effect = lower value 0.931 | locus YKR001C, strain vps1, stronger effect = lower value 1 | locus YKR026C, strain gcn3, stronger effect = lower value 0.975 | locus YKR091W, strain srl3, stronger effect = lower value 0.97 | locus YLL001W, strain dnm1, stronger effect = lower value 0.916 | locus YLL026W, stronger effect = lower value 0.987 | locus YLL041C, strain sdh2, stronger effect = lower value 0.987 | locus YLR027C, strain aat2, stronger effect = lower value 0.991 | locus YLR039C, strain RIC1, stronger effect = lower value 1.04 | locus YLR058C, strain SHM2, stronger effect = lower value 1.02 | locus YLR102C, strain apc9, stronger effect = lower value 0.999 | locus YLR113W, strain HOG1, stronger effect = lower value 1.06 | locus YLR221C, strain rsa3, stronger effect = lower value 0.956 | locus YLR258W, strain gsy2, stronger effect = lower value 0.979 | locus YLR262C, strain YPT6 (second series), stronger effect = lower value 0.97 | locus YLR262C, strain YPT6, stronger effect = lower value 1.02 | locus YLR268W, strain sec22, stronger effect = lower value 1.01 | locus YLR320W, strain mms22, stronger effect = lower value 0.941 | locus YLR330W, strain CHS5, stronger effect = lower value 1.01 | locus YLR342W, strain FKS1 (second series), stronger effect = lower value 1.01 | locus YLR342W, strain FKS1, stronger effect = lower value 0.974 | locus YLR357W, strain rsc2, stronger effect = lower value 0.965 | locus YLR370C, strain arc18, stronger effect = lower value 0.973 | locus YLR371W, strain rom2, stronger effect = lower value 1 | locus YLR384C, strain iki3, stronger effect = lower value 0.985 | locus YLR418C, strain cdc73, stronger effect = lower value 1.03 | locus YML016C, strain PPZ1, stronger effect = lower value 1.01 | locus YML032C, strain rad52, stronger effect = lower value 0.993 | locus YML120C, strain ndi1, stronger effect = lower value 0.925 | locus YML124C, strain tub3, stronger effect = lower value 1 | locus YMR058W, strain fet3, stronger effect = lower value 0.979 | locus YMR078C, strain ctf18, stronger effect = lower value 0.999 | locus YMR125W, strain sto1, stronger effect = lower value 0.935 | locus YMR129W, stronger effect = lower value 0.992 | locus YMR205C, strain PFK2, stronger effect = lower value 0.927 | locus YMR223W, strain ubp8, stronger effect = lower value 0.988 | locus YMR231W, strain pep5, stronger effect = lower value 0.993 | locus YMR263W, strain SAP30, stronger effect = lower value 1.02 | locus YMR307W, strain GAS1, stronger effect = lower value 1.07 | locus YNL067W, strain RPL9B, stronger effect = lower value 1.01 | locus YNL071W, strain lat1, stronger effect = lower value 0.986 | locus YNL153C, strain GIM3, stronger effect = lower value 1 | locus YNL183C, strain NPR1, stronger effect = lower value 0.986 | locus YNL209W, strain ssb2, stronger effect = lower value 0.976 | locus YNL233W, strain BNI4, stronger effect = lower value 1 | locus YNL248C, strain rpa49, stronger effect = lower value 0.968 | locus YNL250W, strain rad50, stronger effect = lower value 0.979 | locus YNL271C, strain bni1, stronger effect = lower value 0.995 | locus YNL298W, strain CLA4, stronger effect = lower value 0.999 | locus YNL307C, strain MCK1, stronger effect = lower value 0.996 | locus YNL322C, strain KRE1 (second series), stronger effect = lower value 0.974 | locus YNL322C, strain KRE1, stronger effect = lower value 1.01 | locus YNR049C, strain mso1, stronger effect = lower value 0.967 | locus YNR052C, strain pop2, stronger effect = lower value 1 | locus YOL006C, strain TOP1, stronger effect = lower value 1.06 | locus YOL012C, strain htz1 0.752 | locus YOL147C, strain pex11, stronger effect = lower value 0.998 | locus YOR001W, strain rrp6, stronger effect = lower value 1.01 | locus YOR061W, strain CKA2, stronger effect = lower value 1.01 | locus YOR069W, strain VPS5, stronger effect = lower value 1 | locus YOR070C, strain gyp1, stronger effect = lower value 0.993 | locus YOR080W, strain dia2, stronger effect = lower value 0.973 | locus YOR083W, strain WHI5, stronger effect = lower value 0.936 | locus YOR106W, strain vam3, stronger effect = lower value 0.932 | locus YOR136W, strain idh2, stronger effect = lower value 1.01 | locus YOR144C, strain elg1, stronger effect = lower value 1.01 | locus YOR184W, strain ser1, stronger effect = lower value 1.01 | locus YOR231W, strain MKK1, stronger effect = lower value 1.02 | locus YOR265W, strain rbl2, stronger effect = lower value 0.977 | locus YOR270C, strain vph1, stronger effect = lower value 0.988 | locus YOR290C, strain snf2, stronger effect = lower value 0.943 | locus YOR316C, strain cot1, stronger effect = lower value 0.997 | locus YPL051W, strain arl3, stronger effect = lower value 0.973 | locus YPL055C, strain LGE1, stronger effect = lower value 1.02 | locus YPL078C, strain atp4, stronger effect = lower value 0.928 | locus YPL106C, strain sse1, stronger effect = lower value 0.942 | locus YPL240C, strain hsp82, stronger effect = lower value 1 | locus YPL241C, strain CIN2, stronger effect = lower value 1.01 | locus YPL256C, strain CLN2, stronger effect = lower value 1.04 | locus YPR119W, strain clb2, stronger effect = lower value 0.995 | locus YPR141C, strain kar3, stronger effect = lower value 0.987 | locus YPR163C, strain tif3, stronger effect = lower value 1 | locus YPR167C, strain met16, stronger effect = lower value 1 | strain wtn01, stronger effect = lower value 0.995
